Most compounds without a hit are left out; they make up all but 20% or so of the library.
Shiga inhibitor: blocks Shiga toxin action in Vero cells; 290,000 compounds, 9.2% hits; inhibition, % at 38.7 µM; Vero cells, Shiga toxin protein synthesis inhibition reporter; in the data active means inhibition mostly above about 28%, no sharp cut-off; inactive means mostly below about 43%
Pf growth 48h: inhibits P. falciparum growth in the first generation, 48 h | Potency, µM (series often up to 28.7 µM), hits mostly inhibitors | P. falciparum luciferase growth in erythrocytes, 48 h | 310,000 compounds, 5.9% hits
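Parasite viability was followed by luminescence of a genomically integrated firefly luciferase. Cultures held 0.1% parasitemia at 2% hematocrit (final), incubated under 5% CO2 at 37 C.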
Cycloheximide cs: counter-screen hit for Shiga toxin inhibitors, cycloheximide | cell reporter, cycloheximide protein synthesis inhibition counterscreen | max response, % | 300,000 compounds, 12% hits | AID 2314; in the data active means max response mostly above about 13%, no sharp cut-off; inactive means mostly below about 14%; further: read at 38.3 µM for the half of the compounds with a filed dose
Pf growth 96h: P. falciparum growth inhibition at 96 hours; P. falciparum luciferase reporter growth, 96 h; Potency, µM (doses to about 28.7 µM), hits mostly inhibitors; 320,000 compounds, 6.9% hits
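Two parasite generations (96 h, 37 C, 5% CO2) of compound exposure in infected erythrocytes (0.05% parasitemia, 2% hematocrit). Luciferase-reporter P. falciparum; decreased luminescence indicates inhibited growth, aimed at apicoplast-acting delayed death.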
HCMV antiviral: human cytomegalovirus inhibition; AID 1259415; activity change, negative = inhibition, % at 57.5 µM; 410,000 compounds, 4.5% hits; HFF cells, HCMV-luciferase reporter, 72 h; hits give low values; in the data active means activity change below about -60%; inconclusive means no clear call, values can overlap the other calls; inactive means above about -39%
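Two compound doses tested in HFFs infected with HCMV-luciferase, MOI 1 PFU/cell, 72 h at 37C. Lysate luminescence read with OneGlo; data normalized against buffer-only and 10uM Salinomycin inhibitor controls.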
A number is an active result; i = inactive; ? = inconclusive; nt = no result shown. Unless noted, the call rests on the fitted dose curve; in most records, active means well fitted inhibition curve with a large enough effect; inconclusive means small, poorly fitted or top-dose-only effect, or another doubt; inactive means no such curve, though single readings can be large or run the other way.

SMILES	Shiga inhibitor	Pf growth 48h	Cycloheximide cs	Pf growth 96h	HCMV antiviral
Cc1ccc(S(=O)(=O)N2CCC(c3nc4c(nnn4Cc4ccccc4)c(=O)[nH]3)CC2)cc1	i	12µM	i	i	i
Cc1cccc(C(=O)Nc2nc(C)c(C(=O)Nc3ccc4c(c3)CCC4)s2)c1	i	i	16.5	i	i
COCCN(Cc1ccco1)C(=O)c1cc2c(=O)[nH]c3ccc(C)cc3c2s1	nt	nt	nt	nt	i
Cc1cc(=O)oc2cc(NC(=O)COc3ccccc3[N+](=O)[O-])ccc12	nt	i	nt	?	i
CC(=O)c1ccc(N2CCN(C(=O)C(=O)c3cn(CC(=O)N4CCCCCC4)c4ccccc34)CC2)cc1	i	?	i	?	i
C[C@H]1CN([C@@H](C)CO)C(=O)CCCn2cc(nn2)CO[C@@H]1CN(C)C(=O)c1ccncc1	nt	nt	nt	nt	i
O=C(NC1CC2CCC(C1)N2Cc1ccccc1)c1ccccc1Cl (centres undefined)	i	i	i	13µM	i
O=C(CCc1ccccc1)NC(=S)Nc1ccccc1[N+](=O)[O-]	i	i	i	?	i
COc1cccc(CCNC(=O)c2cc(COc3c(F)cccc3F)on2)c1	i	i	16.2	?	i
Cc1ccc(-n2nc(CO)c(C(=O)NCCCc3ccccc3)n2)cc1C	nt	nt	nt	nt	i
CCN(CC)S(=O)(=O)c1ccc(NCCCn2ccnc2)c([N+](=O)[O-])c1	i	?	i	?	-62.2
COc1cccc(NC(=S)N/N=C2\CC3CCC2(C)C3(C)C)c1 (centres undefined)	78	10µM	41	?	i
O=C(Cn1cnc2c(nnn2Cc2ccccc2)c1=O)N1CCCc2ccccc21	i	?	i	12µM	i
CC1CCCN(C(=S)Nc2ccc(Nc3ccccc3)cc2)C1 (centres undefined)	99	i	23	i	i
CC[C@@]12C(=O)N(c3cccc(C)c3)C(=O)N1[C@H](c1ccc(Br)cc1)[C@@H]1C(=O)N(C(C)(C)C)C(=O)[C@@H]12	i	3.3µM	i	2.3µM	i
CC(=O)c1c(C)oc2c1C(=O)c1ccccc1C2=O	i	?	i	i	-72
COc1ccc(N2CCN(CCCn3c(=S)[nH]c4ncccc4c3=O)CC2)cc1	i	nt	i	13µM	?
CC(=O)NCCNC(=O)c1ccc(CSc2ccc(Cl)cc2)cc1	94	i	37	i	i
NC1=NC2(CCCCCC2)n2c(nc3ccccc32)N1	i	?	i	?	i
COc1ccc(CCNC(=O)C2CCN(S(=O)(=O)c3cccs3)CC2)cc1OC	i	i	i	?	-96
Cc1ccccc1NC(=O)Cc1nc(COC(=O)c2nccnc2N)cs1	nt	nt	nt	nt	i
COc1cccc(C(=O)O/N=C(\N)c2ccccn2)c1	i	i	i	i	i
N#Cc1ccc(C(=O)NC2CCCCCCC2)cc1	82.7	i	22.2	i	i
COc1cccc(-c2cc3nc(-c4ccccc4)cc(N4CCC5(CC4)OCCO5)n3n2)c1	i	13µM	i	i	i
Cc1[nH]c2ccccc2c1C(=O)CN1CCCC1	i	?	i	nt	i
SMILES	Shiga inhibitor	Pf growth 48h	Cycloheximide cs	Pf growth 96h	HCMV antiviral
Cc1cccc2sc(NC(=O)C3c4ccccc4Oc4ccccc43)nc12	i	i	i	?	i
CCNS(=O)(=O)c1ccc(CCC(=O)NCc2ccc(C)cc2)cc1	i	i	i	i	i
CCC[C@@H]1Cc2ccccc2N1C(C)=O	nt	i	nt	i	i
Cn1nnnc1SCC(=O)c1ccco1	i	nt	i	i	i
Cc1ccc(NC(=O)N2C(=O)C3(OCCO3)c3ccccc32)cc1	93	i	43	6.6µM	i
CC1=NN(/C(=N\c2nnc(C)s2)Nc2ccc(C)cc2)[C@H](c2ccc(C)cc2)S1	i	10.4µM	i	?	i
O=C1C2C3C=CC(C4CC34)C2C(=O)N1/N=C/c1ccc(-c2ccc(F)cc2[N+](=O)[O-])o1 (centres undefined)	i	nt	31	4.7µM	i
O=C(Cn1c(=O)n(Cc2ccc3c(c2)OCO3)c(=O)c2ccccc21)N1CCCc2ccccc21	i	10µM	i	nt	i
O=C(Nc1ccnn1C1CCN(Cc2cccc(OCCO)c2)CC1)C1CCOC1 (centres undefined)	i	i	i	5.2µM	i
COc1cccc(CNC(=S)Nc2ccc3c(c2)c(=O)n(C)n3Cc2ccccc2)c1	nt	nt	nt	nt	i
O=C(NCCC1=CCCCC1)c1ccc(F)c(S(=O)(=O)N2CCOCC2)c1	i	?	i	9.28µM	i
CCC(C)(C)C(=O)Nc1ncc(S(=O)(=O)c2ccc([N+](=O)[O-])cc2)s1	i	8.28µM	i	2.94µM	i
Nc1nc(-c2ccccc2)cc(N2CCCCC2)n1	i	i	i	nt	-62.7
COc1ccc(OC)c(CCNC(=O)C(=O)Nc2ccc3nc4n(c(=O)c3c2)CCCCC4)c1	i	4.1µM	i	i	i
O=C(NCCC1=CCCCC1)c1ccc2c(c1)N(Cc1ccc(F)cc1)C(=O)c1ccccc1S2(=O)=O	nt	nt	nt	nt	i
Cc1cccc(NS(=O)(=O)c2cccc(C(=O)N3CCN(S(=O)(=O)c4ccccc4)CC3)c2)c1	nt	?	nt	12µM	i
O=C(Nc1ccc(C(=O)N2CCCCC2)cc1)c1ccc([N+](=O)[O-])cc1	i	?	i	i	i
O=C(COC(=O)c1ccccn1)Nc1nc(-c2ccccc2)cs1	81	i	42	?	i
CCCNS(=O)(=O)c1ccc(OCC(=O)NCc2ccc3c(c2)OCO3)cc1	i	i	i	i	i
Cc1cc(Oc2ccccc2F)nc(NCc2ccccc2)n1	i	i	i	i	?
COc1ccc(NS(=O)(=O)c2cc(C(=O)NNC(=O)c3ccncc3)ccc2OC)c(OC)c1	nt	nt	nt	nt	i
O=C(Nc1ccc(NC(=S)NC(=O)c2ccccc2Cl)cc1)c1cccc(Cl)c1	nt	nt	nt	nt	i
COc1cc(/C=C/C(=O)c2ccc(F)cc2)cc(OC)c1OC	i	?	i	i	-112
O=C(NCCNc1ccc([N+](=O)[O-])cc1C(F)(F)F)c1cccc(F)c1	i	?	i	?	i
COc1cccc(C(NC(C)=O)c2ccc3cccnc3c2O)c1 (centres undefined)	i	?	i	i	-99
O=C(O)c1ccc2c(=O)n3cc(C(=O)c4ccccc4O)cc(Cl)c3nc2c1	i	i	34	?	-80
Cc1ccc(-n2c(-c3cccs3)nc3ccccc3c2=O)cc1	i	i	i	i	i

Bioassay records (PubChem BioAssay)
